# Source: the supplement of paper PMC3724861
# This is one part of a sample in which hits are shown more often than they occur. The true hit rate is not given. A number with no mark means an inactive call.
# Tested on: T1, Caupolican (Caup) homeodomain DNA-binding domain
# T1 sequence: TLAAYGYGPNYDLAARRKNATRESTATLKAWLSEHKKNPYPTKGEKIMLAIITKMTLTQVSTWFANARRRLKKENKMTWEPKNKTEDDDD
# Experiment: PBM E-score (8-mer, recovered from the published 9-mer minima) (E-score (dimensionless, -0.5 to 0.5)); Drosophila protein; higher = stronger relative binding preference, active = 0.31 or more
# Method in brief: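 Caup's homeodomain DNA-binding domain (residues 214-303) was produced by in vitro transcription and translation and applied at 100 nM to custom-designed protein binding microarrays. Each value is an enrichment score giving relative binding preference for a short DNA word; higher means stronger. Published 9-mer scores were the minimum of their two constituent 8-mer scores, and the 8-mer values were recovered from those minima. A cutoff of 0.31 marks candidate binding sequences.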
row,Sequence,PBM E-score
1,GGCGACAA,0.138
2,ATACGATA,0.186
3,CGTACCAA,0.0356
4,TATGTTGA,0.288
5,ACTTGTGC,0.0346
6,ATATACAA,≥ 0.355 (active)
7,AGGTAGGA,-0.0302
8,CAACAACA,0.408 (active)
9,CGTATAGC,-0.0127
10,AATGTACC,0.192
11,ATATGTAG,0.297
12,GATTTACA,0.246
13,ATTGTTGA,0.279
14,AACAAGAA,0.321 (active)
15,ACGTGTAT,0.353 (active)
16,ACCAACCC,-0.0241
17,GCAGTCTA,0.0232
18,ACTAGCTC,0.0549
19,GTAAACAA,0.321 (active)
20,GACATACA,0.389 (active)
21,GCAAGTGC,-0.0754
22,CTGTCACA,0.167
23,AATTAACC,0.0386
24,CATGTTTA,0.399 (active)

row,Sequence,PBM E-score
1,CTTGTCAC,0.322 (active)
2,AATGATAA,0.141
3,ACCGCGTC,-0.0819
4,ACAAGACG,0.257
5,CCATGGCA,-0.0986
6,GTGTGAAC,0.0865
7,ACTTGCAT,0.137
8,CACAAGAC,0.0913
9,CTTACAAC,0.333 (active)
10,AACGTGAG,-0.0335
11,ACATCATA,0.318 (active)
12,GCATGTAC,0.413 (active)
13,GAAAGCAC,0.0573
14,CGGATGGC,-0.0761
15,CTACAACC,0.281
16,GTTGTTTA,0.343 (active)
17,CTCATCTC,-0.158
18,AGAAGATC,-0.0662
19,ACGACAAC,0.339 (active)
20,AAGATGTA,0.298
21,CTGACAAA,0.132
22,AGTAAGAA,0.06
23,AGAACACG,0.33 (active)
24,ATACATCC,0.276

row,Sequence,PBM E-score
1,GCCACCTA,-0.192
2,CTAGTACC,0.201
3,TATTACAA,0.341 (active)
4,ACAAGCAA,0.341 (active)
5,CTGTAATC,0.162
6,AACACTAC,0.222
7,ATATATCG,0.0746
8,AACACACT,0.256
9,ATAAACAT,0.321 (active)
10,AATCGTAA,0.173
11,AACGGGCC,-0.162
12,CAAGGACG,-0.0604
13,ATTGTTTC,0.143
14,AACACGTA,0.316 (active)
15,AGTTACAC,0.303
16,GATGCCCA,-0.0463
17,AATGTCAA,0.235
18,CGTACATA,0.336 (active)
19,CTGTTTTA,0.107
20,AACATGTC,0.424 (active)
21,ATAAACAA,0.254
22,AACCATGG,0.0193
23,CTGTTACC,0.142
24,CAACAAAG,0.159

row,Sequence,PBM E-score
1,AGGGCGTC,-0.192
2,GCAGCGAC,-0.118
3,CATTGACA,0.217
4,ATCCTTCG,-0.116
5,CATGTAAA,0.421 (active)
6,CGCTAGAC,-0.0864
7,AGCTTCCC,-0.188
8,AGCGAGCG,-0.0955
9,CTGAAATA,0.0494
10,GAGAATCA,-0.0157
11,ACAAGGTA,0.335 (active)
12,CTGGTACC,0.0519
13,GGGATTCA,-0.0518
14,GATGTTTA,0.247
15,ACAAGTAA,0.331 (active)
16,GCCGTGTA,0.341 (active)
17,AAGTATCC,-0.0551
18,TATACACA,0.289
19,CAGATGCG,-0.00655
20,GACGCGTC,-0.0916
21,GATGACAC,0.219
22,CTTGTCTA,0.281
23,ATCATGTG,0.226
24,GGCGAGTA,-0.0986

row,Sequence,PBM E-score
1,TCATTTAA,0.167
2,CGTGTTTA,0.319 (active)
3,AATGTCTC,0.112
4,AGAACCCT,-0.163
5,CCTCCGCA,-0.12
6,AAACATCC,0.258
7,GAGCAACA,0.0811
8,AATGTCCC,0.0508
9,AGTTGGTG,-0.0391
10,ATCACATG,0.286
11,CCTTGTCA,0.342 (active)
12,GAAAATCA,0.141
13,AAGACATT,0.0764
14,AATGACAC,0.277
15,CCCATGTC,0.309
16,CTTGCGCA,-0.0025
17,CCAACAAG,0.196
18,CTCCAGTC,-0.121
19,CCGTACAC,0.199
20,CACGTACA,0.261
21,AGGCCCAG,-0.214
22,CGTTACAA,0.289
23,GACGCACA,-0.0232
24,CCATGTCG,0.362 (active)

row,Sequence,PBM E-score
1,CGCGTATA,-0.0122
2,GGTTGTAC,0.222
3,ATCACTAG,0.138
4,CATCTCAG,-0.0232
5,GTTACAGA,0.172
6,GGGATTAC,0.0873
7,CTGTCGAC,0.0515
8,GATTAACA,0.292
9,ATACAAGC,0.316 (active)
10,TATATACA,0.355 (active)
11,CCGGGTGC,-0.287
12,ATCAGCTC,0.00528
13,AGGCCGTA,-0.041
14,TACAACAA,0.387 (active)
15,GCATGACA,0.21
16,GAATTACA,0.29
17,ATCGTTCG,0.0642
18,AACGATGC,-0.051
19,CATTCCAC,-0.0122
20,AAGCATAA,0.0796
21,AGAACAAC,0.229
22,CATTTCAA,0.154
23,TGCACGCA,-0.0359
24,ATATGCGA,0.0126

row,Sequence,PBM E-score
1,AAAGGTAC,0.12
2,CCTGTACA,0.32 (active)
3,CGTACAAA,0.18
4,AAGTTTGC,0.0221
5,TATTGACA,0.322 (active)
6,AGTGGCCG,-0.226
7,TATACAAA,0.264
8,ATGGACGG,-0.0288
9,AATATACC,0.13
10,GGGATTGA,-0.0471
11,ACTACACT,0.242
12,ATTACAAC,0.37 (active)
13,ACTAGATG,0.121
14,ATAAGGAA,0.0175
15,GTGTACTA,0.34 (active)
16,AATGTTCA,0.244
17,AATTAGAC,0.132
18,ACCTACAA,0.171
19,CTCACAAG,0.0655
20,GAACAATA,0.166
21,ATGTATTC,0.222
22,GTACAACA,0.429 (active)
23,ATTTTACA,0.305
24,CCTTGTGC,0.0734

row,Sequence,PBM E-score
1,AATACATA,0.362 (active)
2,GACAAGAA,0.297
3,GACTATGA,0.0441
4,CGAGTGAA,-0.00479
5,AGCAACAC,0.186
6,AGGGTATC,-0.045
7,ATGTTTGA,0.327 (active)
8,AGGACATC,0.233
9,AATGTAAA,0.323 (active)
10,CTTCCAGC,-0.248
11,AACCCGCG,-0.0635
12,CTGTGTTA,0.259
13,AGGATGGA,-0.124
14,ACATATCA,≥ 0.321 (active)
15,CTTGTAGA,0.248
16,AGCCCATG,0.00842
17,AAGGCTCA,-0.107
18,CAAACATC,0.23
19,CCAATGTC,0.0611
20,CATATCAG,0.0708
21,AATTAGAG,0.00042
22,CGCATGGA,-0.0924
23,GTCGTACA,0.352 (active)
24,CAAAACGG,0.016

row,Sequence,PBM E-score
1,CGTACAAG,0.37 (active)
2,AGTACACG,0.376 (active)
3,TACATCGA,0.314 (active)
4,CCCGCTAA,-0.182
5,AAACAACT,0.246
6,ATTGCCCG,-0.0341
7,CTAAATAA,0.181
8,GACAAAAA,0.0647
9,AACAAGTG,0.334 (active)
10,ATCCAGAC,-0.00977
11,ATTAGTGA,0.107
12,CCGAGAAC,-0.0456
13,ACTTCTCA,0.00621
14,CACACCGG,-0.087
15,GGATGTAA,0.299
16,CGTACAAC,0.31 (active)
17,ACGTAAGG,-0.042
18,ATGAACAC,0.332 (active)
19,GCTTCTGA,-0.0992
20,CTCGTGGC,-0.127
21,AGAGCCTA,-0.0924
22,CGTTAACA,0.164
23,TATTAACA,0.312 (active)
24,GCCTTGCA,-0.0717

row,Sequence,PBM E-score
1,ACTTGTCG,0.266
2,ATGGGAAC,0.0233
3,CGAGACAA,0.0948
4,TGTACCAA,0.312 (active)
5,GCCCTTCC,-0.169
6,AACATCTT,0.246
7,ATAGACAT,0.321 (active)
8,GCCTGTAA,0.09
9,TATCGCAA,0.0789
10,ACAAACCG,0.0217
11,AATGTCGG,0.119
12,CTACATCC,0.189
13,ACATGAAC,0.372 (active)
14,CCGTGTCC,0.218
15,ACCATGCT,0.14
16,GTTACAAC,0.303
17,ACGTTCGG,-0.177
18,CTGGGCCA,-0.265
19,ATCTGATG,0.072
20,AAAGTCAC,0.0854
21,ATTTGGAC,0.134
22,ACATGGTA,0.418 (active)
